High-throughput results: PubChem, National Center for Advancing Translational Sciences (NCATS)
The list is not random: actives were taken first. Their share in the collection is about 5.4%.
FMDV inh = foot and mouth disease virus antiviral activity | AID 1159524 | FMDV antiviral cell-based qHTS | Potency, µM (top dose mostly 57.9 µM), actives largely listed as inhibitors | 1.2% of 410,000 active; calls by dose curve; tested in HEK293T cells; note: read-out not given here; nearly all actives have a fitted effect of over 45% in size
VACV mCherry inh = inhibitors of vaccinia virus infection (mCherry reporter signal) | Vaccinia virus mCherry reporter infection, fluorescence | Potency, µM (top dose mostly 36.5 µM), hits mostly inhibitors | 0.63% of 310,000 active | AID 720579; calls by dose curve; tested in A549 cells; note: nearly all actives have a fitted effect of over 35% in size
Vaccinia Venus = vaccinia inhibition (Venus reporter); Vaccinia virus Venus reporter expression, fluorescence; Potency, µM (highest dose often 36.5 µM), hits mostly inhibitors; 0.46% of 330,000 active; calls by dose curve; tested in A549 cells; note: nearly all actives have a fitted effect of over 30% in size
MARV entry inh = inhibitors of Marburg virus binding or cell entry; Potency, µM (doses to about 37.8 µM), most hits filed as inhibitors; AID 540276; 1.8% of 300,000 active; Marburg virus pseudotyped entry inhibition, cell reporter; calls by dose curve; tested in HEK293 cells
Sm TGR inh = S. mansoni TGR enzyme inhibition; Q962Y6; purified TGR, DTNB reduction, TNB absorbance 405 nm; Potency, µM (top dose mostly 114 µM), hits mostly inhibitors; 3% of 360,000 active; active = well fitted inhibition curve with a large enough effect; inconclusive = small, poorly fitted or top-dose-only effect; inactive = no such curve, though single readings can be large or run the other way; note: nearly all actives have a fitted effect of over 60% in size
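TGR 20 nM + NADPH 100 uM (dispensed conc.), cpd preinc 15 min RT; start with NADPH (500 uM addition) then DTNB (15 mM addition). Kinetic TNB absorbance, 405 nm filter. Four-parameter Hill fit across titration.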
LASV entry inh = blocks Lassa virus binding to or entry into cells; Potency, µM (highest dose often 37.9 µM), most hits filed as inhibitors; 1.2% of 300,000 active; Lassa virus pseudotype entry inhibition, cell reporter; calls by dose curve; tested in HEK293 cells; note: nearly all actives have a fitted effect of over 50% in size
Hits are given with their value; ! = not active in a repeat.

Cc1ccc2c(c1)N(C(=O)N1CCC(C(=O)NCCc3ccc(Cl)cc3)CC1)CC(C)O2 (configuration not stated) was read as FMDV inh inactive, VACV mCherry inh inactive, Vaccinia Venus inactive, Sm TGR inh inactive and LASV entry inh inactive.
For COc1cc(/C=C/C(=O)c2c(O)n(CCc3ccccc3)c(=O)[nH]c2=O)ccc1O the results were FMDV inh inactive, VACV mCherry inh inconclusive, Vaccinia Venus inactive, MARV entry inh inconclusive, Sm TGR inh inconclusive and LASV entry inh inconclusive.
Screening CC1=C(C(=O)Nc2ccc(C)cc2C)C(C(C)C)n2nc(SCc3ccccc3Cl)nc2N1 (configuration not stated) returned FMDV inh inactive, VACV mCherry inh inactive, Vaccinia Venus inactive, MARV entry inh inactive, Sm TGR inh inactive and LASV entry inh inactive.
`COC(=O)CN1C(=O)CSc2ccc(S(=O)(=O)Nc3cccc(C)c3)cc21` gave FMDV inh inactive, VACV mCherry inh inactive, Vaccinia Venus inactive, Sm TGR inh inactive and LASV entry inh inactive.
For CCC1(OC(=O)CN)C(=O)OCc2c1cc1n(c2=O)Cc2cc3ccccc3nc2-1 (configuration not stated) the results were FMDV inh inactive, VACV mCherry inh 7.08µM, Vaccinia Venus inconclusive, MARV entry inh inconclusive, Sm TGR inh inactive and LASV entry inh inconclusive.
For COc1ccc(N2C(=O)c3ccccc3NC2c2ccc(OC)c(COc3ccc(NC(C)=O)cc3)c2)cc1 (configuration not stated) the results were VACV mCherry inh inconclusive and Vaccinia Venus inactive.
For COc1ccc2[nH]c3c(c2c1)CCN1C(=O)C(CC(=O)NC/C=C(\C)CCC=C(C)C)C[C@H](C(=O)N2CCOCC2)[C@@]31CCC1CCCC1 (some centres not stated) the results were FMDV inh inactive, VACV mCherry inh 10µM, Vaccinia Venus inconclusive and MARV entry inh inactive.
For CCc1ccccc1N(CC)C(=O)C(=O)Nc1ccc2nc3n(c(=O)c2c1)CCCCC3 the results were FMDV inh inactive, VACV mCherry inh inactive, Vaccinia Venus inactive, MARV entry inh inactive, Sm TGR inh inactive and LASV entry inh inconclusive.
`C/C(=N\NC(=O)C(C)Oc1ccc([N+](=O)[O-])cc1)c1ccccn1` (configuration not stated) gave FMDV inh inactive, MARV entry inh inconclusive, Sm TGR inh inactive and LASV entry inh 11.6µM.
O=C1NC(=O)N(Cc2ccc(F)cc2)C(=O)/C1=C\c1ccc([N+](=O)[O-])s1 was read as FMDV inh inactive, VACV mCherry inh inactive, Vaccinia Venus inactive, MARV entry inh inactive, Sm TGR inh 2.24µM and LASV entry inh inactive.
Screening Cc1c(Cl)cccc1Nc1nc(NCCO)c2ccccc2n1 returned FMDV inh inactive, VACV mCherry inh inactive, Vaccinia Venus inactive, MARV entry inh 7.9µM, Sm TGR inh inactive and LASV entry inh inconclusive.
`Cc1ccc(NC(=O)CCCN2C(=O)COc3ccc(C)cc32)c(Cl)c1` gave FMDV inh inactive, VACV mCherry inh inactive, Vaccinia Venus inactive, MARV entry inh inactive, Sm TGR inh inactive and LASV entry inh inactive.
Screening CSC1SCC2C(=O)N(C)C(C(C)C)C(=O)OCC(NC(=O)c3cnc4ccccc4n3)C(=O)NC(C)C(=O)N(C)C1C(=O)N(C)C(C(C)C)C(=O)OCC(NC(=O)c1cnc3ccccc3n1)C(=O)NC(C)C(=O)N2C (configuration not stated) returned FMDV inh inactive, VACV mCherry inh inconclusive, Vaccinia Venus 0.0035µM, MARV entry inh inconclusive and LASV entry inh inconclusive.
Screening CN(C)S(=O)(=O)c1cccc(C(=O)C2=C3SC=C(c4ccccc4)N3CC2)c1 returned FMDV inh inactive, VACV mCherry inh inactive, Vaccinia Venus inactive, MARV entry inh inactive, Sm TGR inh 4.47µM and LASV entry inh inactive.
Cc1oc(-c2ccccc2F)nc1CS(=O)(=O)CC(=O)N1CCN(c2cccc(C(F)(F)F)c2)CC1 was read as FMDV inh 35µM, VACV mCherry inh inconclusive, Vaccinia Venus inconclusive, MARV entry inh inconclusive, Sm TGR inh inactive and LASV entry inh inactive.
O=C1N=NC(c2ccccc2)c2ccccc21 (configuration not stated) was read as MARV entry inh inactive.
Nc1nc(CCl)nc(Nc2cccc3ccccc23)n1 was read as FMDV inh inconclusive and Sm TGR inh 16µM.
Screening COc1ccc(OC)c(NC(=O)CN(C)S(=O)(=O)c2ccc3[nH]c4c(c3c2)CCCC4)c1 returned FMDV inh inactive, VACV mCherry inh inactive, Vaccinia Venus inactive, Sm TGR inh inactive and LASV entry inh inactive.
Screening Brc1ccc2c(c1)OCCOCCOc1cc(Br)ccc1OCCOCCOCCO2 returned FMDV inh inconclusive, VACV mCherry inh inconclusive, Vaccinia Venus 10µM, MARV entry inh inconclusive, Sm TGR inh inactive and LASV entry inh inconclusive.
COc1ccc(O)c(C(=O)N2CCC3(CC2)c2ccccc2[C@@H](NC(=O)c2ccccn2)[C@@H]3OC)c1 was read as FMDV inh inactive, VACV mCherry inh inactive and Vaccinia Venus inactive.
For CCc1ccc(CNC(=O)c2ccc(NC(=O)N3CCSc4ncccc43)cc2)cc1 the results were FMDV inh inactive, VACV mCherry inh inactive, Vaccinia Venus inactive, Sm TGR inh inactive and LASV entry inh inactive.
Screening Cc1cccc(C2c3[nH]c4ccccc4c3CCN2C(=O)c2nn(C)c(=O)c3ccccc23)n1 (configuration not stated) returned FMDV inh inconclusive, VACV mCherry inh inactive, Vaccinia Venus inactive, MARV entry inh inconclusive, Sm TGR inh inactive and LASV entry inh 11µM.
`COc1ccccc1-c1ccc2ncnc(N(C)Cc3ccco3)c2c1` gave FMDV inh inactive.
Screening COC(=O)c1cccc(Cn2c(Cl)c(/C=N/NC(=O)c3ccccc3Cl)sc2=O)c1 returned FMDV inh inactive, MARV entry inh inactive, Sm TGR inh inconclusive and LASV entry inh inconclusive.
`COc1ccccc1N1CCN(C(=O)C2CCCN(S(=O)(=O)c3ccc4c(c3)CCCN4C(C)=O)C2)CC1` (configuration not stated) gave FMDV inh 28µM, VACV mCherry inh inactive, Vaccinia Venus inactive, MARV entry inh 11µM, Sm TGR inh inactive and LASV entry inh inconclusive.
For COC(=O)CCS(=O)(=O)c1nc(-c2ccccc2)cc(C(F)(F)F)n1 the results were FMDV inh 16µM, MARV entry inh inconclusive, Sm TGR inh 8.9µM and LASV entry inh 23µM.
O=C(CCCCCNc1nc(=S)[nH]c2ccccc12)N1CCN(c2ccccn2)CC1 was read as Sm TGR inh inactive.
`CCCC(=O)N1CCN(c2nc3ccc(F)cc3s2)CC1` gave FMDV inh inactive, VACV mCherry inh inactive, Vaccinia Venus inactive, Sm TGR inh inactive and LASV entry inh inactive.
For O=Nc1c(-c2ccccc2)n(O)[n+]([O-])c1-c1ccccc1 the results were FMDV inh inactive, VACV mCherry inh inconclusive and Vaccinia Venus 11.2µM.
Screening CC(=O)c1ccc(NC(=S)NCCc2ccc(S(N)(=O)=O)cc2)cc1 returned FMDV inh inactive, VACV mCherry inh inactive, Vaccinia Venus inactive, MARV entry inh inactive, Sm TGR inh 39.8µM and LASV entry inh inconclusive.
For O=C(O)CCc1ccc(-c2ccccc2)n1-c1cccc(O)c1 the results were VACV mCherry inh inactive, Vaccinia Venus inactive, MARV entry inh inactive, Sm TGR inh 14µM and LASV entry inh inactive.
